From PubChem BioAssay AID588689 (Southern Research Specialized Biocontainment Screening …, 2011)
In all, about 340,000 compounds went through this assay and about 1,000 (0.29%) were called active. Rule as the data show it: inconclusive = inhibition above about 29% without an active follow-up result; inactive = below that. A selection follows. Results with a measured potency or affinity are listed apart.

Target: Genome polyprotein (Dengue virus type 2 (strain 16681-PDK53)) (UniProt P29991)
Test: Dengue-2 NS5 methyltransferase inhibitors, primary screen, biochemical, confirmation dose response (AID 588689)
Settings: Dengue-2 NS5 methyltransferase capping enzyme assay, at 25 µM, stronger effect = higher value
[1] = measured here: pilot screen replicate inhibition

Chain of Genome polyprotein (Dengue virus type 2 (strain 16681-PDK53)) (P29991 whole entry, looked up): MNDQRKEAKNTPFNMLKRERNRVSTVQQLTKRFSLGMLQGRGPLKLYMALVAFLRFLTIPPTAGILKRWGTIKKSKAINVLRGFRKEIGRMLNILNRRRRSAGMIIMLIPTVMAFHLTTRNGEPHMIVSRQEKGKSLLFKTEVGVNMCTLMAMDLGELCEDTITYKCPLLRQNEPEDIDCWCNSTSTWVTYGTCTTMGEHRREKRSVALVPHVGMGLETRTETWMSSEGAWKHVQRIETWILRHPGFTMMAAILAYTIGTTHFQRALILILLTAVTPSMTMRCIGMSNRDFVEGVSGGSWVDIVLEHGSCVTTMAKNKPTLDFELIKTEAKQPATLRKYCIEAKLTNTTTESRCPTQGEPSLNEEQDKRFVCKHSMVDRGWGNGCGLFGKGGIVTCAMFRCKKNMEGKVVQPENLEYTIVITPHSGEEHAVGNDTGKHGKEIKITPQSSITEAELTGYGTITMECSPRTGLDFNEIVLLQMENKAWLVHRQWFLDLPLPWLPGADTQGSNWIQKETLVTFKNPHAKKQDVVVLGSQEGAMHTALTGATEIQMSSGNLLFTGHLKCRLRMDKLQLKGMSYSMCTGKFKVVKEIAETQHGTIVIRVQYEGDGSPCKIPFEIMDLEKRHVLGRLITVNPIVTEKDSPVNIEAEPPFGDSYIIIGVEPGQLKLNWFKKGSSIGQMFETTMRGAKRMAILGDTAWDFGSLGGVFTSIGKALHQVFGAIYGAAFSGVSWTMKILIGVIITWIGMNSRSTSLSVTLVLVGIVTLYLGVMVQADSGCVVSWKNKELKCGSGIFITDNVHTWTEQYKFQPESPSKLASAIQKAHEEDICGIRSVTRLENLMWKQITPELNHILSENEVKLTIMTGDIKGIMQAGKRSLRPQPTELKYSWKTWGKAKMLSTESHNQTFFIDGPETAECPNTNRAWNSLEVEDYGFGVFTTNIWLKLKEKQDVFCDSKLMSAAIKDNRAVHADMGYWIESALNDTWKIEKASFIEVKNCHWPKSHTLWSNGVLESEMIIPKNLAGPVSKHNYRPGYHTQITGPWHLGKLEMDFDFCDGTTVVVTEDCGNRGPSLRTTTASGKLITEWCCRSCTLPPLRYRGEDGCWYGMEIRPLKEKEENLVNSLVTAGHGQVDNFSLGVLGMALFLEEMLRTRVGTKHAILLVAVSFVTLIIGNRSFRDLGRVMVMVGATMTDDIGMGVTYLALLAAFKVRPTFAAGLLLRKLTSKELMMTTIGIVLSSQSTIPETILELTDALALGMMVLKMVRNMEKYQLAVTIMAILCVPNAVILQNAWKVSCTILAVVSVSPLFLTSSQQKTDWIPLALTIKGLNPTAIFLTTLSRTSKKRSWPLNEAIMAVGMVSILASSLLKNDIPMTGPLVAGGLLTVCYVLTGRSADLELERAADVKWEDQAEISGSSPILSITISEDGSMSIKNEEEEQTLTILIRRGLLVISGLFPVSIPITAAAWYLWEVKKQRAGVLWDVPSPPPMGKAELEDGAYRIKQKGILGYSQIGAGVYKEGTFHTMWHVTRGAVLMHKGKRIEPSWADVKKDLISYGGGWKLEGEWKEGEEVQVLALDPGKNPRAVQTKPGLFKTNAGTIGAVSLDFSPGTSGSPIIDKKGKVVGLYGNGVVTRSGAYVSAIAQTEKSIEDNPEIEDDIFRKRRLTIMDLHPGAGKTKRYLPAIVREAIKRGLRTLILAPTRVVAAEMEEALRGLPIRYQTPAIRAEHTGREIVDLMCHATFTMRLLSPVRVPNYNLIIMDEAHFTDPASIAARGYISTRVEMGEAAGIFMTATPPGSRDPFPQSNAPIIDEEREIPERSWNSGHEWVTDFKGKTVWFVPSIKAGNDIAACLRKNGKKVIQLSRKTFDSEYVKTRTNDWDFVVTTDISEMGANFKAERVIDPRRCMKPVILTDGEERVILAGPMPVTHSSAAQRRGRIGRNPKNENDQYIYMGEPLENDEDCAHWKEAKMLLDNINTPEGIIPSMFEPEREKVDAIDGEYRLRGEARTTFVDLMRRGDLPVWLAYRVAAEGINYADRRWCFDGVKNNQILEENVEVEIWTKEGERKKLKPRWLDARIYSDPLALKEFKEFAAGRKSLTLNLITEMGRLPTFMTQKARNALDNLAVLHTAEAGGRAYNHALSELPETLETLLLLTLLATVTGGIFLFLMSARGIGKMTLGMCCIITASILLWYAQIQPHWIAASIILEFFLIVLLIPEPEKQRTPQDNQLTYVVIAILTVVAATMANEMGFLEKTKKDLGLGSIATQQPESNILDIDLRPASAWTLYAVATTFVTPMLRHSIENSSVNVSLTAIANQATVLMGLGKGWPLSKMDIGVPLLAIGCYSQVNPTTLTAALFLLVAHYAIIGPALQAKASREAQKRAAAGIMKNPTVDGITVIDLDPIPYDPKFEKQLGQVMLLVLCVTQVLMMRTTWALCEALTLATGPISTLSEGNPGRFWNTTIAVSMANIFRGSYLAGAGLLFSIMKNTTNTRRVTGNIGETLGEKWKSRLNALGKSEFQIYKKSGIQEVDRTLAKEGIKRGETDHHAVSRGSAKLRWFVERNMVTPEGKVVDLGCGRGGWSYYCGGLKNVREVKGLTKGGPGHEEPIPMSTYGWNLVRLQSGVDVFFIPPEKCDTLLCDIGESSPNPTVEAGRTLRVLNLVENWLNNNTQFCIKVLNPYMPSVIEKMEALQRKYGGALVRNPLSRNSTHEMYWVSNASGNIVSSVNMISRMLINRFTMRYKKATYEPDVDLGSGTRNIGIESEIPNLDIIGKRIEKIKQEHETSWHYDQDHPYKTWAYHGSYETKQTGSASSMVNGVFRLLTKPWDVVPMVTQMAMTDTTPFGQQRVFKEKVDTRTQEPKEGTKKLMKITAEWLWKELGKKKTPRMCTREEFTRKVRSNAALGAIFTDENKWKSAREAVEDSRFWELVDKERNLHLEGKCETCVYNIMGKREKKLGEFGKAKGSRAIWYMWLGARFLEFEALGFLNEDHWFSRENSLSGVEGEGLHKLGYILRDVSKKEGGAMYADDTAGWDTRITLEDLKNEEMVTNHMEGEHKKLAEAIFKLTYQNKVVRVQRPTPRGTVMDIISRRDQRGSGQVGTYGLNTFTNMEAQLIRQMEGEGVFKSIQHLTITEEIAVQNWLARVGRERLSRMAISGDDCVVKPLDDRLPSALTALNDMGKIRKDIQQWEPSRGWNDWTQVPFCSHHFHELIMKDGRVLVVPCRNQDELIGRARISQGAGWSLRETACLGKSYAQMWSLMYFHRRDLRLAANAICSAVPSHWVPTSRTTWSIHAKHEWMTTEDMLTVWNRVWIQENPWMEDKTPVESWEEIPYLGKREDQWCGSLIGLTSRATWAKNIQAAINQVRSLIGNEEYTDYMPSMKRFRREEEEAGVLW

SMILES	inhibition	inhibition [1]
CC(CN1CCN(Cc2ccccc2)CC1)OC(=O)c1ccco1 (stereo not drawn)	2.3% (inactive)	–
Cc1ccc(/C=C(\CCC(=O)O)c2nc3ccccc3s2)cc1[N+](=O)[O-]	13.8% (inactive)	–
O=C(O)CC/C(=C\c1ccc(N2CCOCC2)c([N+](=O)[O-])c1)c1nc2ccccc2s1	24% (inactive)	–
CN(c1ccccc1)c1ccc(/C=C(\CCC(=O)O)c2nc3ccccc3s2)cc1[N+](=O)[O-]	26.1% (inactive)	–
O=C(O)C/C(=C\c1ccc(N2CCOCC2)c([N+](=O)[O-])c1)c1nc2ccccc2s1	6.96% (inactive)	–
COc1ccc(NC(=O)C2CCCCN2S(=O)(=O)c2ccc(F)cc2)cc1 (stereo not drawn)	-2.91% (inactive)	–
Cc1csc2nc(=O)c3ccccc3n12	-0.7% (inactive)	–
Cc1cccc(NCc2cc(Cl)cc(Cl)c2O)n1	-2.76% (inactive)	–
Oc1c(Cl)cc(Cl)cc1CNc1nc2ccccc2[nH]1	-17.7% (inactive)	–
O=C(CSc1nnc2scc(-c3ccccc3)n12)NCc1ccc2c(c1)OCO2	-2.59% (inactive)	–
NC1=C(Cl)C(=O)c2ccccc2C1=O	-5.02% (inactive)	–
Nc1c(Cl)cc2c(c1Oc1ccccc1)C(=O)c1ccccc1C2=O	0% (inactive)	–
Cc1cc(C)n(CC(=O)NNC(=O)COc2ccc(Cl)cc2Cl)n1	-9.01% (inactive)	–
COc1ccc2c(c1)[nH]c1c(=O)n(CCN3CCOCC3)cnc12	-4.77% (inactive)	–
O=C(CN(C(=O)Cn1nnc(-c2ccc(F)cc2)n1)c1ccc(F)cc1)NC1CCCC1	-4.85% (inactive)	–
O=C(NCc1cccs1)c1nc2c(nnn2Cc2ccc(F)cc2)c(=O)[nH]1	-3.42% (inactive)	–
O=C(NCc1ccco1)c1nc2c(nnn2Cc2ccccc2Cl)c(=O)[nH]1	-1.35% (inactive)	–
COc1cc(/C=C2\SC(=O)N(Cc3ccc(F)cc3)C2=O)cc([N+](=O)[O-])c1O	14.6% (inactive)	–
COc1cc(/C=C2\SC(=O)N(c3ccc(Cl)cc3)C2=O)cc([N+](=O)[O-])c1O	3.7% (inactive)	–
CC(C)c1ccc(CCNC(=O)CCNS(=O)(=O)c2ccc(Br)cc2)cc1	2.95% (inactive)	–
CC1CCCN(CCCOc2ccc(Br)cc2Cl)C1 (stereo not drawn)	-5.92% (inactive)	–

SMILES	inhibition	inhibition [1]
C=CCn1c(SCC(=O)c2[nH]c(C)c(C(=O)OCC)c2C)nc2scc(-c3ccccc3)c2c1=O	0.73% (inactive)	–
CCC1Nc2ccccc2-c2nnc(SC)nc2O1 (stereo not drawn)	6.45% (inactive)	–
Nc1ccccc1-c1nnc(SCc2ccccc2F)[nH]c1=O	2.71% (inactive)	–
CCSc1nnc2c(n1)OC1(CCCC1)Nc1ccccc1-2	-4.17% (inactive)	–
O=c1cc(-c2ccccc2)nc(SCc2ccccc2F)[nH]1	-2.34% (inactive)	–
Cc1[nH]c(C)c(S(=O)(=O)N(Cc2ccccc2)C(C)C)c1C(=O)N1CCCC1	-0.98% (inactive)	–
COc1ccc(S(=O)(=O)N2CCN(C(=O)CCOc3ccccc3)CC2)cc1OC	4.1% (inactive)	–
O=C(O)c1ccccc1NSc1ccccc1[N+](=O)[O-]	21.6% (inactive)	–
O=C(O)c1cccc2c1-c1c(cccc1[N+](=O)[O-])C2	-1.17% (inactive)	–
O=C(O)C1CCC(NSc2ccccc2[N+](=O)[O-])CC1 (stereo not drawn)	7.73% (inactive)	–
CCN(CC(=O)Nc1ccc(NC(C)=O)cc1)C(=O)c1ccc(N2CCC(C)CC2)c([N+](=O)[O-])c1	-0.77% (inactive)	–
CCN(CC(=O)Nc1ccc(NC(C)=O)cc1)C(=O)c1ccc(NC2CC2)c([N+](=O)[O-])c1	-1.48% (inactive)	–
Cc1ccc2c(c1C)NC(C(=O)O)C1CC=CC21 (stereo not drawn)	9.74% (inactive)	–
Cc1occc1C(=O)NNC(=O)COc1ccc(Br)cc1Br	-1.83% (inactive)	–
CCNC(=O)C1CCCN(c2nc(C)cc(C)n2)C1 (stereo not drawn)	3.17% (inactive)	–
Cc1nn(C(=O)c2ccc3c(c2)OCO3)c(N)c1-c1ccccc1	-2.78% (inactive)	–
CCc1ccc(/C=C2\SC(=S)N(CCCC(=O)Nc3nccs3)C2=O)cc1	5.18% (inactive)	–
COc1ccc(C(=O)Cn2c(C(C)=O)nc3ccccc32)cc1	-4.63% (inactive)	–
COc1ccc(N2CCN(C(=O)CC3NC4CCCCC4NC3=O)CC2)cc1 (stereo not drawn)	4.8% (inactive)	-0.61%
CCC(Oc1ccccc1)C(=O)N1CCN(S(=O)(=O)c2ccccc2)CC1 (stereo not drawn)	-3.63% (inactive)	–
Cc1cccc(C)c1N(CC(=O)NCc1ccco1)C(=O)CNS(=O)(=O)c1ccc(F)cc1	-7.48% (inactive)	–

SMILES	inhibition	inhibition [1]
CC1(C)C(=O)C2(CCCCC2)C(=O)OC1c1ccc(O)cc1 (stereo not drawn)	5.67% (inactive)	–
OCCOCCN1CCN(C(=S)Nc2ccccc2)CC1	-12.4% (inactive)	–
O=S(=O)(c1ccc(Br)cc1Cl)N1CCN(CCO)CC1	0.74% (inactive)	–
O=[N+]([O-])c1ccc(N2CCN(CCOCCO)CC2)c([N+](=O)[O-])c1	-3.06% (inactive)	–
Cc1cc(=O)oc2c(CN3CCN(CCO)CC3)c(O)ccc12	-1.72% (inactive)	–
Cc1noc(C)c1C(=O)OCC(=O)N1CCc2ccccc21	-4.42% (inactive)	–
CN(C(=O)c1ccc(NC(=O)Cc2ccc(NC(=O)C3CCCN(C(=O)C4CCC4)C3)cc2)cc1)C1CC1 (stereo not drawn)	-5.79% (inactive)	–
Cc1ccc(NC(=O)CSc2nncs2)cc1Cl	-5.19% (inactive)	–
O=C(c1ccc(F)cc1F)N1CCCc2ccccc21	-15% (inactive)	–
Cc1ccccc1C(=O)Nc1ccc(S(=O)(=O)Nc2onc(C)c2C)cc1	-6.85% (inactive)	–
Cc1noc(NS(=O)(=O)c2ccc(NC(=O)c3cc(F)c(F)c(F)c3F)cc2)c1C	8.65% (inactive)	–
Cc1noc(NS(=O)(=O)c2ccc(NC(=O)c3cccc(S(=O)(=O)Nc4ccccc4F)c3)cc2)c1C	-5.34% (inactive)	–
Cc1noc(NS(=O)(=O)c2ccc(NC(=O)c3ccc(F)cc3)cc2)c1C	11.3% (inactive)	–
CC(=O)C1=C(O)C(=O)N(Cc2ccccc2)C1c1ccc(N(C)C)cc1 (stereo not drawn)	-5.27% (inactive)	-5.49%
CC(C1CC1)N(Cc1ccccc1)C(=O)NC(=O)c1cccc(F)c1 (stereo not drawn)	-0.76% (inactive)	–
O=C(CN1C(=O)C2CC=CCC2C1=O)Nc1cc(C(F)(F)F)ccc1N1CCCC1 (stereo not drawn)	4.32% (inactive)	–
CC1(C)CC[C@]2(C(=O)O[C@@H]3OC(CO)[C@@H](O)[C@H](O)[C@H]3O)CC[C@]3(C)C(=CCC4[C@@]5(C)CC[C@H](O[C@@H]6OC(C(=O)O)[C@@H](O)[C@H](O)[C@H]6O)C(C)(C)C5CC[C@]43C)[C@@H]2C1 (stereo partly drawn)	20.2% (inactive)	2.42%
CC1(C)CC[C@]2(C(=O)O[C@@H]3O[C@H](CO)[C@@H](O)[C@H](O)[C@H]3O)CC[C@]3(C)C(=CCC4[C@@]5(C)CC[C@H](O[C@@H]6O[C@H](C(=O)O)[C@@H](O[C@H]7OC[C@@H](O)[C@@H](O)[C@@H]7O)[C@H](O)[C@H]6O)C(C)(C)C5CC[C@]43C)[C@@H]2C1 (stereo partly drawn)	-9.97% (inactive)	–
COCCCN(Cc1ccco1)C(=O)CSc1nc2ncccc2[nH]1	-4.52% (inactive)	–
Cc1oc(-c2ccccc2Cl)nc1CS(=O)CC(=O)NCCCN1CC(C)CC(C)C1 (stereo not drawn)	2.33% (inactive)	–
COc1cccc(/C=C2\Oc3cc(OCC(=O)N4CCC[C@H]4C(=O)O)ccc3C2=O)c1	2.17% (inactive)	–

SMILES	inhibition	inhibition [1]
COc1ccc(/C=C2\Oc3cc(OCC(=O)N4CC(O)C[C@H]4C(=O)O)ccc3C2=O)cc1OC (stereo partly drawn)	-10.1% (inactive)	–
CC(=O)CCS(=O)(=O)c1ccc(Oc2ccc(S(=O)(=O)CCC(C)=O)cc2)cc1	3.83% (inactive)	–
O=C(O)c1cccc(Nc2nc3ccccc3nc2NS(=O)(=O)c2ccccc2)c1	19.8% (inactive)	–
Cc1cccc(S(=O)(=O)Nc2nc3ccccc3nc2Nc2cccc(C(=O)O)c2)c1	27.7% (inactive)	–
O=C(O)c1ccc(Nc2nc3ccccc3nc2NS(=O)(=O)c2cccs2)cc1	19.7% (inactive)	–
CC(=O)Nc1ccc(S(=O)(=O)Nc2nc3ccccc3nc2Nc2ccccc2)cc1	-18.8% (inactive)	–
COc1cccc(Nc2nc3ccccc3nc2NS(=O)(=O)c2cccs2)c1	16.4% (inactive)	3.81%
O=C(O)c1cccc(Nc2nc3ccccc3nc2NS(=O)(=O)c2ccc(F)cc2)c1	8.81% (inactive)	–
CCc1ccc(/C=C2\SC(=S)N(CCCC(=O)N(CCO)c3ccccc3)C2=O)cc1	2.75% (inactive)	–
Cc1ccc(-c2nc3ccccc3[nH]2)cc1NC(=O)c1sc2cc(Cl)ccc2c1Cl	-3.63% (inactive)	–
CCC(C)C(NC(=O)c1ccccc1NC(=O)c1ccccc1)C(=O)O (stereo not drawn)	-1.16% (inactive)	–
O=C(NNC(=O)c1ccccc1-n1cccc1)c1cccc(Cl)c1	-3.46% (inactive)	–
CCCC(C)NNC(=O)c1cc2ccccc2[nH]1 (stereo not drawn)	0% (inactive)	–
COc1ccc(Cl)cc1Nc1nc(-c2sc(NC(=O)C(C)(C)C)nc2C)cs1	-12% (inactive)	–
Cc1ccc(-c2cccc(C3CC=CC4C3C(=O)N(Cc3ccccc3)C4c3cc(C)ccc3F)c2)cc1 (stereo not drawn)	-5.46% (inactive)	–
COc1cc(S(=O)(=O)Nc2cccc(C)c2)ccc1NC(=O)c1ccncc1	-1.47% (inactive)	–
N#CC1=C(N)C2=CCCC[C@H]2[C@H](c2cccc(F)c2)C1(C#N)C#N	-4.34% (inactive)	–
COc1ccc(C=NNc2ccc(S(=O)(=O)Nc3ccccc3C(=O)O)cc2[N+](=O)[O-])c(OC)c1	17% (inactive)	–
COc1cc(C=NNc2ccc(S(=O)(=O)Nc3ccccc3C(=O)O)cc2[N+](=O)[O-])ccc1O	17.4% (inactive)	–
O=C(O)c1ccccc1NS(=O)(=O)c1ccc(NN=Cc2ccccc2F)c([N+](=O)[O-])c1	9.54% (inactive)	–
CC(=O)Nc1ccc(C=NNc2ccc(S(=O)(=O)Nc3ccccc3C(=O)O)cc2[N+](=O)[O-])cc1	12.4% (inactive)	–
